The supplement of paper PMC11732987, “Enantioselective OTUD7B fragment discovery through chemoproteomics screening and high-throughput optimisation” (Communications Chemistry, 2025)
Values without a mark were called inactive.

Columns and labels:
Assay in all cases: log2 ratio of Biotin-Ahx-Ub-VS probe labelling (fragment/DMSO); higher = less target engagement (more negative = stronger competition), active = hit call of the paper (q ≤ 0.05, log2 ratio ≤ -1)
Settings in all cases: compound concentration: 200 uM; treatment time: 3 h
[1] = target: T1, ALG13 (UniProt Q9NP73)
T1 sequence (whole entry): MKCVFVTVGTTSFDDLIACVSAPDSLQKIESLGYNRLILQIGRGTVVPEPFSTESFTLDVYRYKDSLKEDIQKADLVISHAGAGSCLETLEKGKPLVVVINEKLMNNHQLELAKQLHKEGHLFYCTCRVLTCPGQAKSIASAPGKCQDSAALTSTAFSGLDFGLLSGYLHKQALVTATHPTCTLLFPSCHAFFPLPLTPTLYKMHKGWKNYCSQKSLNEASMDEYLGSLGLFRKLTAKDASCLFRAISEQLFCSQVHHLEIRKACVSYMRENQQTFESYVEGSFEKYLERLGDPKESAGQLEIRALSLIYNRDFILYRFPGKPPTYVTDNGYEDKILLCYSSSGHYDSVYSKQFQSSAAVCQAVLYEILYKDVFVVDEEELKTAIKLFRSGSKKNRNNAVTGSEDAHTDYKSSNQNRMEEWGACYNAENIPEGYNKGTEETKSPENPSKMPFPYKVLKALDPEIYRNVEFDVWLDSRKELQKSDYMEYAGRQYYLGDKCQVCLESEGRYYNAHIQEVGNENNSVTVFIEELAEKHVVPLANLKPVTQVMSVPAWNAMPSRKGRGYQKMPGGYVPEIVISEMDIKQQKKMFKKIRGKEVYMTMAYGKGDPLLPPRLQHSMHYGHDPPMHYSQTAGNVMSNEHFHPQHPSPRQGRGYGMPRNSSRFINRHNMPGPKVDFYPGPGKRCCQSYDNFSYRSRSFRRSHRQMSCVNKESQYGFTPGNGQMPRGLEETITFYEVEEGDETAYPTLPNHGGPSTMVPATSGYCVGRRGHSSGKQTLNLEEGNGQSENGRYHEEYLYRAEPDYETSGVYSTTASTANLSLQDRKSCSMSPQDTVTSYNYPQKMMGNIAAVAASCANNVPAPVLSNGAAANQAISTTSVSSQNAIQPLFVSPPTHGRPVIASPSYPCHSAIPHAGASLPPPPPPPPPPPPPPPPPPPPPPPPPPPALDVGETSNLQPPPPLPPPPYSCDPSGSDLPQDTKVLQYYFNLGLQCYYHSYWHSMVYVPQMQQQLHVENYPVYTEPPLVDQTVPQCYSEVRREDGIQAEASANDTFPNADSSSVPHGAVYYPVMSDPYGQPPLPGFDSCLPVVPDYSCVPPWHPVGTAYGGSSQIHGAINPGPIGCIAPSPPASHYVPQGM
In short: (§1)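 The table lists average log2 ratios of fragment over vehicle, from an unpaired t-test on global-median-normalised Spectronaut label-free quantities. Proteins with ≥2 unique peptides were used. Samples were HEK293T lysate (495 µg) treated in triplicate with fragment at 200 µM or vehicle for 3 h, then with Biotin-Ahx-Ub-VS (0.5 µM final) for 1 h, with labelled DUBs NeutrAvidin-enriched and run by diaPASEF LC-MS/MS.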

[2] = target: ATXN3 (UniProt P54252)
Chain of ATXN3 (P54252 whole entry): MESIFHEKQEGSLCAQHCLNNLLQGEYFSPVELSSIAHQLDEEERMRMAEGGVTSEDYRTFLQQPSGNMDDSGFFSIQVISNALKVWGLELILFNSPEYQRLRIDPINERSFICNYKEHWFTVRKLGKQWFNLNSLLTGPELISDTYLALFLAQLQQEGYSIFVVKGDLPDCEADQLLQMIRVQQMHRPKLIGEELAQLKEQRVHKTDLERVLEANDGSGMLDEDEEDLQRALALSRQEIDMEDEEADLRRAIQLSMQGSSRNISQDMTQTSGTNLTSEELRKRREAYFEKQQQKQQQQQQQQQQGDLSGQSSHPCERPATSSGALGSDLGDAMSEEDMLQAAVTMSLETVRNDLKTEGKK
In short: as §1

[3] = target: T2, BAP1 (UniProt Q92560)
T2 sequence (whole entry): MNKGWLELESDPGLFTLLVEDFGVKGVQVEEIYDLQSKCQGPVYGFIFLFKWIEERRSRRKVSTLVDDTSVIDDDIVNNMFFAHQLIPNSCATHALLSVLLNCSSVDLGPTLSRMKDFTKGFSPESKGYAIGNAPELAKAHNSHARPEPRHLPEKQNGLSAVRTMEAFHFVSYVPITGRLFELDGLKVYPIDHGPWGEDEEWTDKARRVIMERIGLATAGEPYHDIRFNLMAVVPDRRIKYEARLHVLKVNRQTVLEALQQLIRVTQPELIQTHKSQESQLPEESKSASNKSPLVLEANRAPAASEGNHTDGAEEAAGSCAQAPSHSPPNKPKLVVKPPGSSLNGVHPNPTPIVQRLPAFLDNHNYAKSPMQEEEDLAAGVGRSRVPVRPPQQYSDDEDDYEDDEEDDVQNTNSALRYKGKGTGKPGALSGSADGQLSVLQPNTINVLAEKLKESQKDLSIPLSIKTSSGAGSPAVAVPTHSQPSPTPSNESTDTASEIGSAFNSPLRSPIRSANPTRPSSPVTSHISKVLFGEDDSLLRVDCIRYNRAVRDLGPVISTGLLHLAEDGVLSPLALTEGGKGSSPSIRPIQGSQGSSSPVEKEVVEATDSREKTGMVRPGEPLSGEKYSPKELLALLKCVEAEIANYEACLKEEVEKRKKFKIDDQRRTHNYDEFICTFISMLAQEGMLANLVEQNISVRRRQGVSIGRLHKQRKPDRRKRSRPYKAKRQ
In short: as §1

[4] = target: EIF3F (UniProt O00303)
Chain of EIF3F (O00303 whole entry): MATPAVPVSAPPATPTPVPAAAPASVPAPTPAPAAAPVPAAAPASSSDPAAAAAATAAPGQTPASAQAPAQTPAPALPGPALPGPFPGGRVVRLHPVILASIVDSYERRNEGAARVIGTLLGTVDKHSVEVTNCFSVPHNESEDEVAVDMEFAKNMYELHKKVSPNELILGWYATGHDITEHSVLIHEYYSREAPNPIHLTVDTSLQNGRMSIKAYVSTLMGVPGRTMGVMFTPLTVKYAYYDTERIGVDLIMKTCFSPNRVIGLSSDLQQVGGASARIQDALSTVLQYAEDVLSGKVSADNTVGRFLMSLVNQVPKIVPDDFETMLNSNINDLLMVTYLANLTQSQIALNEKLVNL
In short: as §1

[5] = target: EIF3H (UniProt O15372)
Chain of EIF3H (O15372 whole entry): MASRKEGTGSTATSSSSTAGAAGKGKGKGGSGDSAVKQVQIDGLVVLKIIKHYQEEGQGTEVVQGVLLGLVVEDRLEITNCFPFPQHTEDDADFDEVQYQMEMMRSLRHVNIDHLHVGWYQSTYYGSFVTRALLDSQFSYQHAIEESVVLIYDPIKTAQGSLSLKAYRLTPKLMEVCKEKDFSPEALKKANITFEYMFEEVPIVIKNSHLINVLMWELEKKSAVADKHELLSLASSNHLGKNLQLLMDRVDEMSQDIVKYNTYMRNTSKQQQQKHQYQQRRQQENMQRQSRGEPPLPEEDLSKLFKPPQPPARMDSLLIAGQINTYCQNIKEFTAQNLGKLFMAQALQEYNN
In short: as §1

[6] = target: T3, FAM105A (UniProt Q9NUU6)
T3 sequence (whole entry): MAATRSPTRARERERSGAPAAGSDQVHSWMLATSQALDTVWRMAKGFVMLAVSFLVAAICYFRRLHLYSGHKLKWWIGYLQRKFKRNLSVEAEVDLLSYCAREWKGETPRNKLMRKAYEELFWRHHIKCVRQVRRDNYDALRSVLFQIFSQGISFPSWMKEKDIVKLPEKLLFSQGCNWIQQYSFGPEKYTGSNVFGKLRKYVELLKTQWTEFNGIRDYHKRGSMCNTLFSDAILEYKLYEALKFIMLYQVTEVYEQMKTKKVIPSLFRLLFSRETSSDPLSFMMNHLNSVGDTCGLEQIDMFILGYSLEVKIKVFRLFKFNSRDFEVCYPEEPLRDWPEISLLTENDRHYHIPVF
In short: as §1

[7] = target: OTUB1 (UniProt Q96FW1)
Chain of OTUB1 (Q96FW1 whole entry): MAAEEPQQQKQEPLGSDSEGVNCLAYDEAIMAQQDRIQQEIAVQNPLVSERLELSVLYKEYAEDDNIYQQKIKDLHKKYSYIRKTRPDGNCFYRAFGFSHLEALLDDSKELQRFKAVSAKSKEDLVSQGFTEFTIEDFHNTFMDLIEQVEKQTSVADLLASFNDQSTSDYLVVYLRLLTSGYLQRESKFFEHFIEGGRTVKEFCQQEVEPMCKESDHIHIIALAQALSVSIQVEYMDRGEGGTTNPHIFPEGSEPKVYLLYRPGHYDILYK
In short: as §1

[8] = target: T4, OTUD4 (UniProt Q01804)
T4 sequence (whole entry): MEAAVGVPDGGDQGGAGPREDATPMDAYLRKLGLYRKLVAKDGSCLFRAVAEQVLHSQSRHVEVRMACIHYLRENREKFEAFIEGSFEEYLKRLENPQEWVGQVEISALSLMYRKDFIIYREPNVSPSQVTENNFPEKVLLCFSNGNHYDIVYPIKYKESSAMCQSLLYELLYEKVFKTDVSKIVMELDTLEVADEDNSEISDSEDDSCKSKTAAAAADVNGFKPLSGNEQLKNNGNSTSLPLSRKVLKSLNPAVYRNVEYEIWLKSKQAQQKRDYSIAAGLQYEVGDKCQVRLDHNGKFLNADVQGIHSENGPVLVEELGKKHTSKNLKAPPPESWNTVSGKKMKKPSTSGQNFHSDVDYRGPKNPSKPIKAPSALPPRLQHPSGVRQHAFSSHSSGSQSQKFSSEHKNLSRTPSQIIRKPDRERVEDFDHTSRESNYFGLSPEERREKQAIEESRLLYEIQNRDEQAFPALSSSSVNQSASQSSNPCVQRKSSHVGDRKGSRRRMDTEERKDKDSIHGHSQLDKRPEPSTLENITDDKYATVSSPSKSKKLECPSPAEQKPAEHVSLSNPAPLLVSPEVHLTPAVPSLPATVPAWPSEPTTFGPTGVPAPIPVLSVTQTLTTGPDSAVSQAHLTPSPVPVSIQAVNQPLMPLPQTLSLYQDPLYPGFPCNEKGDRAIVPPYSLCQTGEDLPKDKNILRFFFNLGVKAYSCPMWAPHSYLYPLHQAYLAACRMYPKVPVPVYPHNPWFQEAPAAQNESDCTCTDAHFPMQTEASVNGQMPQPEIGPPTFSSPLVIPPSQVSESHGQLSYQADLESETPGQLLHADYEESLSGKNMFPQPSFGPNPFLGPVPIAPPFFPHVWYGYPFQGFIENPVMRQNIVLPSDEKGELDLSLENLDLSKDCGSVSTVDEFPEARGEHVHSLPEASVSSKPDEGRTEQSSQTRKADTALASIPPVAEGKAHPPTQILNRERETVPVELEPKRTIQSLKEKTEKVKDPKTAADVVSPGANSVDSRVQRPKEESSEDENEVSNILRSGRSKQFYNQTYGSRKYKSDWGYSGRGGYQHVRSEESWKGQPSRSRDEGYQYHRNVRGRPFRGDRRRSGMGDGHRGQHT
In short: as §1

[9] = target: T5, OTUD5 (UniProt Q96G74)
T5 sequence (whole entry): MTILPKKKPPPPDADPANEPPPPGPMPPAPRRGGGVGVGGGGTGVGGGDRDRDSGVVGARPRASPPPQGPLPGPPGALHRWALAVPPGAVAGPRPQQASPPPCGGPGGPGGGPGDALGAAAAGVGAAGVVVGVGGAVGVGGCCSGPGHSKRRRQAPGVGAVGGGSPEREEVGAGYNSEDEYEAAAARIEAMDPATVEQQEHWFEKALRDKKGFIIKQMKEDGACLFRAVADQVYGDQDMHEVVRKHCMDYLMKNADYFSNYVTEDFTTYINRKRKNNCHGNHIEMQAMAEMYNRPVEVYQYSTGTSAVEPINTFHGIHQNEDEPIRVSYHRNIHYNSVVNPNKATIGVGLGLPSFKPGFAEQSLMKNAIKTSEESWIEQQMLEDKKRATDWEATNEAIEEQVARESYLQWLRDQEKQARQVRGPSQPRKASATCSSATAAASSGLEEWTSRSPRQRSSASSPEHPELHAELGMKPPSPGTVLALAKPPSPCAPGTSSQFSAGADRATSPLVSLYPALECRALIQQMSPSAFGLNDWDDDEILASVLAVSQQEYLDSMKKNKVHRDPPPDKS
In short: as §1

SMILES	log2 ratio of Biotin-Ahx-Ub-VS probe labelling [1]	log2 ratio of Biotin-Ahx-Ub-VS probe labelling [2]	log2 ratio of Biotin-Ahx-Ub-VS probe labelling [3]	log2 ratio of Biotin-Ahx-Ub-VS probe labelling [4]	log2 ratio of Biotin-Ahx-Ub-VS probe labelling [5]	log2 ratio of Biotin-Ahx-Ub-VS probe labelling [6]	log2 ratio of Biotin-Ahx-Ub-VS probe labelling [7]	log2 ratio of Biotin-Ahx-Ub-VS probe labelling [8]	log2 ratio of Biotin-Ahx-Ub-VS probe labelling [9]
O=C(CCl)N(Cc1ccsc1)C1CC1	0.115	-0.173	-0.841	-0.0964	0.0796	-0.378	-0.191	-0.285	-0.657
CN(C(=O)CCl)c1nc2ccccc2s1	0.217	-0.82	-0.457	-0.117	0.0319	0.108	-0.597	-0.0109	-1.02 (active)
CCCn1nccc1NC(=O)CCl	0.12	-0.199	-3.06 (active)	-0.613	0.123	0.145	-0.396	0.00925	-0.138
Cc1cccc(N2CCC(NC(=O)CCl)C2=O)c1 (stereo unspecified)	-0.354	-0.569	-4.17 (active)	-0.331	0.306	0.111	-0.325	-0.412	-0.338
